Laboratory results from PubChem BioAssay AID1159580 (chemical genetic matrix, 2015).
“And” between values parts separate entries of the source, which are not always exact repeats. Identical values can stand only once. In all, about 5,500 compounds went through this assay and about 2,000 (36%) were called active. Another 18% or so got no clear call; they are omitted. Rule as the data show it: active = normalized growth mostly below about 0.91 (no sharp cut-off); inconclusive = no clear call, values can overlap the other calls; inactive = mostly above about 0.92. The list shows a part of the results.

Assay: chemical genetic growth profiling, strain panel (AID 1159580);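 also: tested at 20 µM; growth read once vehicle control cultures reached saturation at 30 °C; 1 = growth at the plate median or of vehicle wells; lower values mean less growth of the strain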
Settings: S. cerevisiae deletion strains, growth OD

Measured: normalized growth

CN(C)CCCO[C@H]1[C@@H](C(O)CO)OC2OC(C)(C)O[C@@H]21 (some centres not stated)
active: locus YGL086W, strain mad1, hits give low values 0.926 | locus YGR229C, strain SMI1, hits give low values 0.8 | locus YJR043C, strain POL32, hits give low values 0.85
inactive: locus YAL013W, strain DEP1, hits give low values 0.928 | locus YAL021C, strain ccr4, hits give low values 1 | locus YAL026C, strain drs2, hits give low values 0.98 | locus YAL030W, strain snc1, hits give low values 0.98 | locus YBL061C, strain skt5, hits give low values 0.98 | locus YBR009C, strain hhf1, hits give low values 0.985 | locus YBR021W, strain FUR4, hits give low values 0.953 | locus YBR023C, strain chs3, hits give low values 0.98 | locus YBR171W, strain sec66, hits give low values 0.964 | locus YBR229C, strain ROT2, hits give low values 0.993 | locus YBR231C, strain swc5, hits give low values 0.992 | locus YBR279W, strain paf1, hits give low values 1.01 | locus YCL011C, strain gbp2, hits give low values 0.956 | locus YCL016C, strain dcc1, hits give low values 0.973 | locus YCL029C, strain bik1, hits give low values 0.984 | locus YCL061C, strain MRC1, hits give low values 0.987 | locus YCL069W, strain vba3, hits give low values 0.996 | locus YCR088W, strain abp1, hits give low values 0.994 | locus YDL005C, strain med2, hits give low values 0.995 | locus YDL035C, strain GPR1, hits give low values 0.946 | locus YDL040C, strain nat1, hits give low values 0.995 | locus YDL074C, strain BRE1, hits give low values 0.871 | locus YDL101C, strain DUN1, hits give low values 0.994 | locus YDL134C, strain PPH21, hits give low values 0.991 | locus YDL185W, strain tfp1, hits give low values 0.98 | locus YDL192W, strain arf1, hits give low values 0.966 | locus YDR001C, strain nth1, hits give low values 0.968 | locus YDR069C, strain doa4, hits give low values 0.989 | locus YDR101C, strain arx1, hits give low values 0.981 | locus YDR137W, strain rgp1, hits give low values 0.963 | locus YDR150W, strain NUM1, hits give low values 0.995 | locus YDR159W, strain sac3, hits give low values 0.982 | locus YDR162C, strain NBP2, hits give low values 1.08 | locus YDR195W, strain ref2 0.995 | locus YDR297W, strain sur2, hits give low values 0.992 | locus YDR318W, strain mcm21, hits give low values 0.933 | locus YDR334W, strain swr1, hits give low values 0.938 | locus YDR335W, strain msn5, hits give low values 0.981 | locus YDR388W, hits give low values 0.989 | locus YDR392W, strain spt3, hits give low values 0.921 | locus YDR502C, strain sam2, hits give low values 0.937 | locus YEL003W, strain gim4, hits give low values 0.98 | locus YEL037C, strain rad23, hits give low values 0.977 | locus YEL061C, strain CIN8 (second series), hits give low values 0.975 | locus YEL061C, strain CIN8, hits give low values 0.993 | locus YER015W, strain faa2, hits give low values 0.991 | locus YER016W, strain bim1, hits give low values 0.999 | locus YER110C, hits give low values 0.946 | locus YER111C, strain swi4, hits give low values 0.986 | locus YER155C, strain BEM2 (second series), hits give low values 0.98 | locus YER155C, strain BEM2, hits give low values 1 | locus YER167W, strain BCK2, hits give low values 0.915 | locus YFR010W, strain ubp6, hits give low values 0.971 | locus YGL078C, strain dbp3, hits give low values 1 | locus YGL167C, strain pmr1, hits give low values 0.984 | locus YGL173C, strain kem1, hits give low values 0.964 | locus YGL227W, strain vid30, hits give low values 0.987 | locus YGL240W, strain doc1, hits give low values 1 | locus YGL248W, strain PDE1, hits give low values 0.977 | locus YGL253W, strain hxk2, hits give low values 0.996 | locus YGR078C, strain PAC10, hits give low values 0.907 | locus YGR135W, strain pre9, hits give low values 0.929 | locus YGR252W, strain gcn5, hits give low values 0.849 | locus YHR013C, strain ard1, hits give low values 0.973 | locus YHR027C, strain rpn1, hits give low values 0.968 | locus YHR030C, strain SLT2, hits give low values 0.984 and 0.969 | locus YHR079C, strain IRE1 (second series), hits give low values 0.977 | locus YHR079C, strain IRE1, hits give low values 0.984 | locus YHR094C, strain hxt1, hits give low values 0.986 | locus YHR129C, strain ARP1, hits give low values 0.963 | locus YHR142W, strain chs7, hits give low values 0.946 | locus YHR200W, strain rpn10, hits give low values 0.948 | locus YIL066C, strain RNR3, hits give low values 0.951 | locus YIL073C, strain SPO22, hits give low values 0.932 | locus YIL125W, strain kgd1, hits give low values 0.993 | locus YIR030C, strain dcg1, hits give low values 0.986 | locus YJL092W, strain hpr5, hits give low values 0.987 | locus YJL095W, strain BCK1 (second series), hits give low values 0.993 | locus YJL095W, strain BCK1, hits give low values 0.883 and 0.978 | locus YJL115W, strain asf1, hits give low values 0.963 | locus YJL129C, strain trk1, hits give low values 1.01 | locus YJL134W, strain LCB3, hits give low values 0.993 | locus YJL154C, strain vps35, hits give low values 0.966 | locus YJL164C, strain tpk1, hits give low values 0.998 | locus YJL166W, strain qcr8, hits give low values 0.969 | locus YJL168C, strain set2, hits give low values 0.985 | locus YJL187C, strain SWE1 (second series), hits give low values 0.989 | locus YJL187C, strain SWE1, hits give low values 0.994 | locus YJR066W, strain TOR1, hits give low values 0.97
